Among all 53,000 sequences or so, about 3,700 (7%) were called active. Only a selection was taken, and actives are over-represented in it overall. Unmarked numbers belong to inactive results.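 The calls were made as follows: active = gene knockdowns whose robust z-score for IL-1 alpha signal is at least 2 or at most -2, so actives lie on both sides; inactive = the rest.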
Assay: Components of the Cytosolic LPS Sensing Pathway: Gene Identification via Genome-wide siRNA Screen;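 also: robust z of the log signal after scaling to non-targeting control siRNA wells of the plate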
Conditions: RAW264.7 macrophages, IL-1a HTRF, actives lie on both sides, screened at 100 nM (by protocol), cells primed 5 h with Pam3CSK4 first
Method in brief: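 Knockdown: 100 nM siRNA, 48h, RAW264.7. Stimulation: Pam3CSK4 5 h, then LipidA via TransIT-TKO 24 h. Output: supernatant IL-1a HTRF, negative-control-normalized, log robust z-score; viability by CellTiter-Glo.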

Row | Sequence | z-score
1 | GGACACAGAUAGAAAUACUTT against Glo1 | 2.73 (active)
2 | GGCAGUAGCCAGAAGGCAUTT against Rnf215 | 0.373
3 | GCACAAUAAAGCUUGUUGCTT against Trmt2a | -2.26 (active)
4 | GCUCUAUUUGACCACCUCATT against Gdpd1 | -0.898
5 | CCUACAGCAACCAUAAGGATT against Plch2 | -1.6
6 | ACCUUUUCAAAUCUGUGCGTT against Uts2b | -0.928
7 | GGGCAGACCUAAUAGCUUATT against Cycs | 0.707
8 | CGCCACACACCAUCACAUUTT against Scap | -0.0743
9 | GCUCUCCAUUACGUGCUUGTT against Rrp9 | 1.39
10 | GGUCUCCUCCAAGAUGAUGTT against Mettl3 | -1.01
11 | CCCGUGCCUUCCUUAAAGCTT against Ggt6 | 0.327
12 | GGAUUCGUAAACUUCAGAUTT against Igf2bp3 | 3.41 (active)
13 | GGAGCAUUGCCUUUUAAAGTT against Psph | -0.474
14 | GGGAAAGAAUUGGAUUGAATT against N4bp2l1 | -2.31 (active)
15 | GGCAAUGUUUUUCUUGUUGTT against 9330132A10Rik | -1.12
16 | GGGCUGAAGUGAAACCAGATT against D930048N14Rik | 0.415
17 | GGGACAUGAGCCAUUCAUCTT against Lcor | 0.749
18 | GGAGACUAUUUCAUCUACUTT against Tnfsf15 | 0.347
19 | GGUUGCUAGUGCUAAGGACTT against Pdlim2 | 0.245
20 | GGCUAAGAAACUGAAGAGATT against Ccm2l | -1.59
21 | GGUGUGGAACGACAAACAGTT against Pla2g4f | -2.8 (active)
22 | CCUGUGAAAGAUGCUUAUATT against Capn7 | -1.65
23 | GCUCAUCGUGUUUUCAACCTT against Cbr3 | -0.034

Row | Sequence | z-score
24 | GGCUUUUGGCUUCAACCCUTT against Slc39a14 | -2.24 (active)
25 | GCUGUUAAACGAAAUGUACTT against Esx1 | -0.298
26 | GGUGCACAGAUGUCUUACCTT against Sec24d | -0.945
27 | GCCAGGAUAUGGAUAUGCATT against 1520401A03Rik | -2.06 (active)
28 | GGCUAAAGUGAGCUCUUCATT against Nob1 | -0.947
29 | GGUUAAAGGUCAGAUUUAGTT against Dapk2 | 2.54 (active)
30 | CCAGAUGGAAAGCGAAAAATT against Thra | -0.27
31 | CGUUUUCAGAGAUGUGCGCTT against Cmtm5 | -1
32 | GGAAGAUGUCCAAACCCGCTT against Tspan4 | 0.671
33 | GGGUAUUGCUGGACAACGUTT against Col1a1 | 3.85 (active)
34 | CGACUUCACCUUAUUCCUGTT against Nle1 | 0.811
35 | GCAUGUUUAGAACUAGCUCTT against Zfp87 | 0.76
36 | CCCUCAAAGUCAUUUCAAATT against Cfap43 | -1.61
37 | GGGUGAGAUGAAAUGCAUCTT against Efemp2 | 0.264
38 | GGUGAAAGACACUUGAAUUTT against Cdk2 | 0.625
39 | GGAGAUUGGACCACUAUGATT against Sec24d | -1.31
40 | CCCAAACUGAAUUAAGCAGTT against Spata7 | -0.515
41 | CCUGCUAAGUGAAUUUGUGTT against Cmpk1 | 2.18 (active)
42 | GUGCAGAUAUCUUUAGCAATT against Olfr159 | -0.958
43 | GCCUUAAUGAGGGUUAUGCTT against Fbp1 | -1.11
44 | GGACAUGGAGAAAAAGUACTT against Styk1 | 0.547
45 | GCUAGAAAAAAAUCAGUUGTT against Eif2a | 0.6
46 | GGAAGUAACAUGCUUCUAGTT against Ccdc42 | 0.75

Row | Sequence | z-score
47 | GGGAAAUGGAGGAUAAUUATT against Zmat1 | -0.172
48 | GGAUGUCUGGAAUGAAACATT against Slc17a4 | -3.16 (active)
49 | CGCGGAGGUCUCUCUUAUUTT against Prss39 | 2.22 (active)
50 | GGCCGCCAUUUUGGCAAGATT against Fbxo27 | 3.41 (active)
51 | GGAAAACGAGUCAAACUCATT against Lnx2 | 3.4 (active)
52 | GCAGGUUGCUAUGCAUAUGTT against 9930038B18Rik | 0.722
53 | GCCUUAAGAGAUGUAUUUCTT against Vmn1r33 | -0.042
54 | GGAGCAGAUUAAAUCCCUGTT against Krt8 | 2.46 (active)
55 | GGAAAAUCGGUUAUCAUAATT against Pde7a | -0.684
56 | GCUAAUCCCAUCUCGUCCUTT against 3110009E18Rik | 1.15
57 | GGCAAACAACUGAAUAAGGTT against Pbsn | -0.611
58 | GGUGUUCGAGAAGCUGAAGTT against Haus7 | -0.371
59 | GCUUAGAAAUCUUAUCCCATT against Hnrnpc | -1.19
60 | GGAAGUCUACAAGUGGCCATT against Nr1d1 | -0.467
61 | GGUGAGUUAUAAAAGACCATT against Pex12 | -0.0509
62 | GCAUUCCAUGGUACAGGGUTT against Adamts4 | -0.646
63 | CCCUGAACAGGUCAUCUGUTT against Ctps2 | 0.822
64 | GGUGGAACACAUAUUUUAATT against Tbc1d13 | 0.837
65 | GGUUUGAAUCAAAUUGUACTT against Hyou1 | -1.12
66 | GGGACAGAGCCGAAAGAGUTT against Mrpl33 | -1.39
67 | GCUAUUGCCUUAGAUCCAUTT against Lrp6 | 0.384
68 | GGUCUUCAGAAUCCUCAAUTT against Ap1g2 | -0.4
